Screening results (PubChem)
The full list was thinned out, with hits kept by preference.
LmPK inh: LmPK (Leishmania mexicana) enzyme inhibition; purified LmPK, Kinase-Glo ATP luminescence, 1 h; Potency, µM (top dose mostly 57.5 µM), for the others: top-dose activity change, negative = inhibition, hits mostly inhibitors; actives 0.37% (n = 290,000); AID 1721; also: potency is read from the fitted curve at half-maximal effect; % is scaled to controls: 0 for no effect and ±100 for the full control effect
Target sequence (Q27686 whole entry, looked up): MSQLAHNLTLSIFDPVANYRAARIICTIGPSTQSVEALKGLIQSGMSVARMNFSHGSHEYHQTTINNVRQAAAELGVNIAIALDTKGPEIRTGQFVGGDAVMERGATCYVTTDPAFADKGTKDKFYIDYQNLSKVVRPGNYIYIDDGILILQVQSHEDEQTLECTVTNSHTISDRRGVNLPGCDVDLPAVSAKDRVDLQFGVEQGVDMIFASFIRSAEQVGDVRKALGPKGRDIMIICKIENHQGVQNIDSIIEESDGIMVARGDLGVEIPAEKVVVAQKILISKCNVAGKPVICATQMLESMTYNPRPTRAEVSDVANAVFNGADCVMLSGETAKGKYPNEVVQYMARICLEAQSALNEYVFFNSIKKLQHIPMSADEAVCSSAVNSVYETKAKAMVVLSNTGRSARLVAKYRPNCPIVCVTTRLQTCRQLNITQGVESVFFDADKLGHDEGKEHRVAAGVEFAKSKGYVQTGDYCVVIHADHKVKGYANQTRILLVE
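Kinase-Glo luminescence read after 1 h RT reaction of 0.1 nM LmPK with 0.5 mM PEP and 0.1 mM ADP. Activity scaled between uninhibited and enzyme-free controls.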
FBPA Giardia inh: blocks Giardia fructose-bisphosphate aldolase activity; A8B2U2; purified Giardia FBPA; Potency, µM (doses to about 59.6 µM), inactives show at the highest dose activity, negative = inhibition, actives largely listed as inhibitors; actives 0.71% (n = 290,000); AID 2451; also: potency is read from the fitted curve at half-maximal effect; % is scaled to controls: 0 for no effect and ±100 for the full control effect; nearly all actives have a fitted effect of over 55% in size
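Giardia FBPA (40 nM reagent) was preincubated 10 min at RT with compound (up to 57.5 uM final), then substrate plus GAPDH/TPI/NAD/arsenate coupling system with diaphorase/resazurin was added; resorufin fluorescence (525/598 nm) was read after 20 min.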
Shiga toxin inh: blocks Shiga toxin action in Vero cells; Vero cells, Shiga toxin protein synthesis inhibition reporter; AID 2315; actives 9.2% (n = 290,000); inhibition, % at 38.7 µM; in the data active = inhibition mostly above about 28%, no sharp cut-off; inactive = mostly below about 43%; also: 0% is about no effect
Cycloheximide cs: counter-screen hit for Shiga toxin inhibitors, cycloheximide; cell reporter, cycloheximide protein synthesis inhibition counterscreen; max response, %; AID 2314; actives 12% (n = 300,000); in the data active = max response mostly above about 13%, no sharp cut-off; inactive = mostly below about 14%; also: read at 38.3 µM for the half of the compounds with a filed dose; 0% is about no effect
RE007 growth inh: less growth of the S. pombe RE007 Vpr strain; actives 0.21% (n = 360,000); AID 651644; Potency, µM (highest dose often 92.2 µM), for inactives: at the highest dose activity change, negative = less growth, usual class: inhibitors; S. pombe RE007 Vpr strain, BacTiter-Glo ATP luminescence, 24 h; active = well fitted falling curve with a large enough effect; inconclusive = small, poorly fitted or top-dose-only effect; inactive = no such curve, though single readings can be large or run the other way; also: potency is read from the fitted curve at half-maximal effect; % is scaled to controls: 0 for no effect and ±100 for the full control effect; nearly all actives have a fitted effect of over 50% in size
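Fission yeast strain RE007, carrying one chromosomally integrated HIV-1 vpr copy, was seeded at OD 0.01 in PMG+AL medium with 23 nL pinned compound. After 24 h at 30 °C and 99% humidity, viability was read by BacTiter-Glo luminescence.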
TbPYK inhibitor: T. brucei pyruvate kinase inhibition; Q57TT1; actives 0.12% (n = 410,000); AID 624173; Potency, µM (titrated, usually from 76.8 µM), inactives show at the top dose activity, negative = inhibition, hits mostly inhibitors; TbPYK enzyme, Kinase-Glo Plus ATP luminescence, 45 min; also: potency is read from the fitted curve at half-maximal effect; % is scaled to controls: 0 for no effect and ±100 for the full control effect; nearly all actives have a fitted effect of over 50% in size
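Glycolytic pyruvate kinase of T. brucei was incubated with substrate, test compound and 130 uM ADP for 45 minutes at room temperature. Luminescent Kinase-Glo Plus signal was measured after 10 minutes.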
Starred values were filed as active, the others as inactive; ? = inconclusive; nt = no result shown; [ ] = remark or other dose. Unless noted, calls follow the shape of the dose curve; as a rule, active = well fitted curve in the direction sought with a large enough effect; inconclusive = small, poorly fitted or top-dose-only effect, or another doubt; inactive = no such curve, though single readings can be large; an effect the other way counts as inactive or inconclusive.

SMILES	LmPK inh	FBPA Giardia inh	Shiga toxin inh	Cycloheximide cs	RE007 growth inh	TbPYK inhibitor
COc1ccc(OC(=O)c2cn(-c3cccc(OC)c3)c(=O)c3ccccc23)cc1	nt	nt	nt	nt	nt	1%
COCC(=O)Oc1cc(-c2ccc(C)cc2C)c(OC(=O)COC)c(-c2ccc(C)cc2C)c1	nt	nt	nt	nt	-6%	-4%
COc1ccccc1N=c1oc2cc(O)ccc2cc1C(=O)NCC1CCCO1 (configuration not stated)	3%	1%	12	17*	-18%	7%
CC(=O)N1CCN(C2=Nc3cccc4cccc2c34)CC1	4%	4µM*	12	8	-5%	13%
COc1ccccc1-c1ccc2c(c1)C(C)(Cc1ccc(OC(F)(F)F)cc1)C(=O)N2 (configuration not stated)	nt	nt	nt	nt	7%	2%
O=C(OCC(=O)N1CCC(Cc2ccccc2)CC1)c1ccccc1	-4%	4%	79*	55*	12%	0%
CN(C)CC/C=C1\c2ccccc2COc2ccc(CC(=O)O)cc21	nt	nt	nt	nt	nt	10%
COc1ccccc1OCC(=O)Nc1ccc(-c2nnc(-c3ccco3)o2)cc1	1%	2%	-20	2	-19%	-4%
O=C(Nc1ccccc1N1CCOCC1)c1cc2ccccc2o1	1%	10%	28	12	6%	4%
O=C1c2ccccc2-c2cccnc21	0%	-9%	-4	-5	-7%	1%
O=C(NC1=NCCS1)c1cccc(Br)c1	nt	nt	nt	nt	2%	0%
CC(C)(C)C(=O)/C=C(\N)c1ccncc1	-5%	4%	-6	-1	8%	-1%
CC1(C(=O)O)CCN1C(=O)c1cccnc1Oc1ccccc1 (configuration not stated)	nt	nt	nt	nt	12%[18.4 µM]	-3%
CCOC(=O)c1cn(CC)c2c(ccc3ccccc32)c1=O	3%	9%	42*	35*	-19%	-3%
Cc1ccc(OCC(=O)c2cc(C)n(Cc3cccs3)c2C)c([N+](=O)[O-])n1	1%	1%	31	36*	3%	2%
COc1ccc(OC)c(N/C(C)=C/C(=O)c2ccccc2)c1	0%	-13%	27*	91*	6%	-6%
CS(=O)(=O)c1ccc2nc(NC(=O)C3CC3)sc2c1	nt	nt	nt	nt	15%	-3%
CCC(=O)Nc1ccc(C(=O)NNC(=O)C(c2ccccc2)c2ccccc2)cc1	7%	-5%	-2	-6	2%	-1%
Fc1ccc(Cn2nnnc2C(c2cccs2)N2CCN(C3CCCCC3)CC2)cc1 (configuration not stated)	-1%	-2%	55*	14*	-9%	0%
Cc1cccc(NC(=S)NC(=O)CCc2ccccc2)c1	0%	1%	72*	18*	?	-6%
COc1ccccc1OC(C)C(=O)N(Cc1ccco1)C1CCS(=O)(=O)C1 (configuration not stated)	-7%	-25%	25*	14*	1%	6%
COc1ccc(NC(=O)/C=C/c2c(Cl)nc3ccccn23)cc1	-7%	-8%	-2	20*	-12%	1%
COc1ccc(OCC(=O)Nc2cccc(OC)c2)cc1	-14%	-13%	103*	42*	7%	3%
COCCn1c2c([n+](Cc3cnccn3)c1C)C(=O)c1ccccc1C2=O	nt	nt	nt	nt	nt	0%
CCOC(=O)N1CCN(C(=O)C[C@@H]2C[C@@]3(C(=O)OC)CCCCC=C3N(CCc3ccc(OC)c(OC)c3)C2=O)CC1	nt	nt	nt	nt	0%	nt
SMILES	LmPK inh	FBPA Giardia inh	Shiga toxin inh	Cycloheximide cs	RE007 growth inh	TbPYK inhibitor
CCC/C=C/C(C)O (configuration not stated)	nt	2%	nt	nt	nt	nt
O=C(Oc1c(CN2CCOCC2)cc(Cl)c2cccnc12)c1ccc(F)cc1	-1%	?	38	30*	-21%	-6%
COc1cc(NC(=O)c2nnn(CC(=O)Nc3cc(C)ccc3C)c2N)cc(OC)c1	nt	nt	nt	nt	nt	0%
CCOC(=O)c1ccccc1NC(=O)c1cn(CC)c2nc(C)ccc2c1=O	13%	9%	64*	40*	1%	0%
COc1nc(-c2ccccc2)ccc1-c1noc(C)n1	1%	8%	72*	62*	-19%	-1%
O=S(=O)(/C=C/c1ccccc1)Oc1ccccc1	-1%	6%	21	28*	3%	1%
CC(=O)N(C)/C=C1\Sc2ccccc2C1=O	10%	8%	42	17*	?	1%
COc1ccc(C(=O)CCC(=O)Nc2cc(C)ccc2C)cc1	nt	nt	nt	nt	nt	-3%
Cc1ccc(NC(=O)c2ccc(OC(=O)COc3cccc(Cl)c3)cc2)cc1	-5%	0%	51*	36*	6%	-3%
Cc1ccc(CSc2nnc(-c3ccc4c(c3)OCO4)o2)cc1	4%	7%	8	12	-2%	-2%
CN(C)c1ccc(/C=C/[N+](=O)[O-])cc1	-11%	5%	8	-1	-27%	-12%
COc1ccc(NC(=S)Nc2cccc(C)n2)cc1	2%	0%	62	19*	-12%	4%
C(=N/Nc1nc(-c2ccccc2)cc(-c2ccccc2)n1)/c1cccnc1	2%	0%	69*	61*	0%	-9%
O=c1[nH]c(/C=C/c2ccccn2)nc2ccccc12	-6%	-8%	70*	56*	-17%	-2%
CN(CC(=O)Nc1ccccc1C(F)(F)F)C(=O)CSc1nnc(-c2ccncc2)n1C	nt	nt	nt	nt	0%	-8%
Cc1ccc(-c2noc(COc3ccc(Br)c(C)c3)n2)cc1	nt	nt	nt	nt	nt	2%
Cn1c(CSc2ncn[nH]2)nc2ccccc21	-4%	-16%	14	9	5%	-1%
CCOC(=O)C1CCCN(C(=O)c2cc(Nc3ccc(OC)cc3OC)nc3ccccc23)C1 (configuration not stated)	4%	-9%	23	26	1%	-3%
CCCNS(=O)(=O)c1ccc(NC(=O)c2cccnc2)cc1	-2%	1%	-2	-4	1%	-7%
COC(=O)c1ccc(CSc2nnc(NC(=O)C3CC(=O)N(c4ccc5c(c4)OCCO5)C3)s2)cc1 (configuration not stated)	0%	21%	2	20*	-9%	1%
Cc1oc(=O)oc1CN1CCN(c2cc3c(cc2F)c(=O)c(C(=O)O)c2n3C(C)S2)CC1 (configuration not stated)	nt	nt	nt	nt	nt	-9%
COCCNC(=O)CSc1nc2ccc(N3CCOCC3)cc2c(=O)n1Cc1ccc(OC)cc1	-3%	?	54	28*	4%	-2%
CC1CCN(S(=O)(=O)c2ccc(C(=O)Nc3nc4ccc(F)cc4s3)cc2)CC1	nt	nt	nt	nt	nt	-2%
